# Assay outcomes from PubChem BioAssay.
# An excerpt weighted towards active compounds, which were near 0.47% of everything screened.
# Hsp90 Hop PPI: changes Hsp90-Hop TPR2A binding signal, up or down. AlphaScreen TPR2A-His6 binding biotin-Hsp90 C-terminal peptide. Potency, µM (titrated, usually from 57 µM), for the others: top-dose activity change, negative = inhibition. 0.44% of 71,000 active; active = well fitted curve in either direction with a large enough effect; inconclusive = small, poorly fitted or top-dose-only effect, or another doubt; also: potency is read from the fitted curve at half-maximal effect; % is scaled to controls: 0 for no effect and ±100 for the full control effect
# BRCT inh red: BRCT-phosphoprotein interaction inhibition (red fluorophore). P38398. BRCT-phosphopeptide binding, red fluorescence polarization. Potency, µM (doses to about 76.9 µM), without a hit: at the highest dose activity change, negative = inhibition, actives largely listed as inhibitors. 0.03% of 75,000 active. AID 892; also: % is scaled to controls: 0 for no effect and ±100 for the full control effect
#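 Rhodamine-labelled pBACH1 10-mer (100 nM) bound to BRCT domain (100 nM) at pH 7.3; compounds incubated 12 min room temperature, polarization read. Free peptide defines full inhibition; unlabelled decapeptide titrated as control.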
# TsaE inh: YjeE (TsaE) inhibition, E. coli; 0.05% of 71,000 active; AID 605; P0AF67; purified YjeE enzyme, qHTS inhibition assay; Potency, µM
#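 Purified YjeE (10 uM) with BODIPY Texas Red-labeled ADP probe (2 uM); compounds pin-transferred, 15 min at room temperature. Binding inhibition read as decreased fluorescence polarization; ADP titration as control.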
# Ub-GFP proteasome: inhibits proteasome, raising ubiquitin-GFP reporter fluorescence. Potency, µM (highest dose often 45.9 µM), for inactives: at the highest dose activation (GFP accumulation), hits mostly activators. 67,000 tested, under 10 active. Ubiquitin-GFP reporter cells, proteasome inhibition, GFP fluorescence; response scale: untreated = 0%, 10 µM MG-132 = 100%; active = well fitted activation curve with a large enough effect, not every such curve was filed as active; inconclusive = small, poorly fitted or top-dose-only effect, or another doubt; inactive = no such curve, though single readings can be large or run the other way; also: potency is read from the fitted curve at half-maximal effect
#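 U2OS Ub(G76V)-GFP reporter; O/N plating, 0.5% FBS; cpd 46 uM–2.9 nM, 4 h, 37 °C; GFP+ cell count, 488/515 nm; norm. to basal vs 10 uM MG-132; CRC fit.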
# BRCT inh green: BRCA1 BRCT-phosphoprotein interaction inhibition; P38398; BRCA1 BRCT-phosphopeptide binding, green fluorescence polarization; Potency, µM (top dose mostly 76.9 µM), inactives show at the top dose activity change, negative = inhibition, most hits filed as inhibitors; 0.05% of 75,000 active; AID 875;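 also: potency is read from the fitted curve at half-maximal effect; plate controls were peptide without protein for full effect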
#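 Fluorescence polarization: His-tagged BRCT (~35 kDa BRCA1 C-terminus, 250 nM) bound to 100 nM fluorescein-labeled phosphorylated 10-aa BACH1 peptide, pH 7.3 phosphate buffer with DTT and Tween 20. Compounds incubated 12 min at room temperature; inhibition read as lowered polarization.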
# USP2a inhib: blocks human ubiquitin-specific protease USP2a. Potency, µM (top dose mostly 38.3 µM), for the others: at the highest dose activity change, negative = inhibition, usual class: inhibitors. 0.1% of 60,000 active. USP2a enzymatic assay, qHTS inhibition; also: potency is read from the fitted curve at half-maximal effect; nearly all actives have a fitted effect of over 60% in size
# Target sequence (O75604 whole entry, looked up): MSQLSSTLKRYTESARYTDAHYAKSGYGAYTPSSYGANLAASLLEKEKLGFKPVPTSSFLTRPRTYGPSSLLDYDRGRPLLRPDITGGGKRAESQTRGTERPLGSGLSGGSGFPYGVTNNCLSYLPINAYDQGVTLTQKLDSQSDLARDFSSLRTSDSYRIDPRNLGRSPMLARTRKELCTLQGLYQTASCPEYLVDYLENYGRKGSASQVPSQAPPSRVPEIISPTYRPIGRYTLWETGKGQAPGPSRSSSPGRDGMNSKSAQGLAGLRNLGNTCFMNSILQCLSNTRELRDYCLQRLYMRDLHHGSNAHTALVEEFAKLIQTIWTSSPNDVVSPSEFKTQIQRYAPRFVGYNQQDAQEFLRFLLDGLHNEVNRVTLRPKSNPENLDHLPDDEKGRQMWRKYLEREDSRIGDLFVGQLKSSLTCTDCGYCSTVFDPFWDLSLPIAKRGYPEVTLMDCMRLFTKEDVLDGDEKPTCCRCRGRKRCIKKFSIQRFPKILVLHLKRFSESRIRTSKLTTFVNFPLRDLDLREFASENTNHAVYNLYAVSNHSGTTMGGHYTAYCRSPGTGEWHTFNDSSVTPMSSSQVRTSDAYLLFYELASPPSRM
#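 Coupled readout: USP2-cleaved Ub-PLA2 (20nM final) turns over NBD C6-HPC (20uM final), Ex 460nm/Em 535nm after 2.5 h, time-zero read flagging artifacts. Enzyme (20nM final, pH 8.0 Tris) given 30 min RT with compound first; NEM defines full inhibition.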
# Hsp90-TPR2A inh: confirmation and counter-screen of Hsp90 TPR2A co-chaperone interaction disrupters; 100% of 45 active; shares compounds with Hsp90 Hop PPI; AlphaScreen TPR2A-His6 / biotin-Hsp90 peptide binding; activity, negative = inhibition, % at 40 µM or 46 µM, hits read low;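 active = compound lowering the Hsp90 and TPR2A binding signal, whether or not the linker counterscreen also flagged it as an artifact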
# Active calls of the source: *; i = inactive; u = inconclusive; x = not tested or not shown; + = active, no number; ! = a repeat was not active; [ ] = remark or other dose. Unless noted, calls follow the shape of the dose curve; as a rule, active = well fitted curve in the direction sought with a large enough effect; inconclusive = small, poorly fitted or top-dose-only effect, or another doubt; inactive = no such curve, though single readings can be large; an effect the other way counts as inactive or inconclusive.
SMILES,Hsp90 Hop PPI,BRCT inh red,TsaE inh,Ub-GFP proteasome,BRCT inh green,USP2a inhib,others
C=C[C@@H]1CN2CC[C@H]1C[C@H]2[C@@H](O)c1ccnc2ccccc12,1.2%,x,i,3.1%,x,x,
CCCCc1ccc(C(=O)O)nc1,2.51µM*,0.0%,i,0.0%,-0.5%,-5.8%[17.1 µM],
CCOC(=O)c1ccc(NC(=O)c2c(O)[nH]c(=O)[nH]c2=O)cc1,-4.2%,-2.0%,i,16.2%,12.6µM*,77.1%,
C[C@H](CC(C#N)(c1ccccc1)c1ccccc1)N1CCCCC1,-1.2%[11 µM],-0.6%[15.4 µM],i,-6.2%[9.17 µM],-1.8%[15.4 µM],x,
Cc1nc2c(=O)n(C)c(=O)nc-2n(C)n1,x,x,x,x,x,x,Hsp90-TPR2A inh=+
C[n+]1c(/C=C\c2ccc(O)c3ncccc23)[se]c2ccccc21,3.16µM*,4.9%[15.4 µM],i,-3.4%[9.17 µM],-2.2%[15.4 µM],x,
O[N+]1=CC=CCC1=S.On1ccccc1=S.[Zn],x,1.5%,x,x,3.1%[3.08 µM],u,
CN(C)[C@@H]1C(=O)C(C(N)=O)=C(O)[C@]2(O)C(=O)C3=C(O)c4c(O)ccc(Cl)c4[C@](C)(O)[C@H]3C[C@@H]12,-5.0%[26 µM],-0.2%[34.4 µM],i,13.9%[20.5 µM],0.5%[34.4 µM],23.2%[17.1 µM],
Oc1cccc2cccnc12,10µM*!,2.2%[15.4 µM],i,-1.5%[9.17 µM],0.2%[15.4 µM],-29.7%,
Clc1ccc(C(c2ccc(Cl)cc2)C(Cl)(Cl)Cl)cc1,27.3%,-2.2%,i,x,1.2%,-5.6%,
C[C@@]12CC[C@H](O)C[C@@H]1CC[C@H]1[C@H]2C[C@@H](O)[C@]2(C)[C@@H](C3=CC(=O)OC3)CC[C@@]12O,u,x,i,1.3%,x,x,
Cn1nc(-c2ccccc2)nc2c(=O)n(C)c(=O)nc1-2,x,x,x,x,x,x,Hsp90-TPR2A inh=+
C[n+]1c2cc(N)ccc2cc2ccc(N)cc21,x,-7.8%,x,x,1.26µM*,69.2%,
CCn1nc(-c2ccccc2)nc2c(=O)n(C)c(=O)nc1-2,1.26µM*,-0.7%,i,-1.7%,-2.2%,-7.5%,Hsp90-TPR2A inh=+
Clc1nc(Cl)nc(Cl)n1,u,0.6%,i,x,-3.0%,x,
CCCCCCCCc1ccc(O)cc1,1.7%,-2.7%,i,x,-1.2%,x,
Brc1ccc(Oc2cc(Br)c(Br)cc2Br)c(Br)c1,31.6µM*!,0.6%,i,x,-0.8%,x,
Cc1c([C@@H](C)[C@H]2NC[C@H](C)C[C@@H]2O)ccc2c1C[C@@H]1[C@H]2CC=C2C[C@@H](O)CC[C@@]21C,-4.8%[11 µM],1.9%[15.4 µM],i,-1.5%[9.17 µM],-2.8%[15.4 µM],x,
COc1cc2c(cc1OC)[C@]13CC[N@+]4(C)CC5=CCO[C@H]6CC(=O)N2[C@@H]1[C@@H]6[C@@H]5C[C@]34O,0.9%[11 µM],-1.1%[15.4 µM],i,0.0%[9.17 µM],-0.3%[15.4 µM],x,
N=C(N)SCc1ccc(Cl)c2ccccc12 (tested in a mixture with another compound),-0.3%[11 µM],0.5%[15.4 µM],i,0.6%[9.17 µM],0.6%[15.4 µM],x,
Clc1ccc(C(c2ccc(Cl)cc2)C(Cl)Cl)cc1,31.6µM*,1.2%,i,x,2.3%,x,
CO[C@@H](C)[C@](O)(C(=O)OC1=CCN2CC[C@H](O)[C@H]12)C(C)C,-7.4%,x,i,0.0%,x,x,
CN(N=O)c1cc(O)ccc1O,u,31.6µM*,100µM*,-3.2%,u,15.8µM*,
CN(C)C1C(=O)C(C(N)=O)=C(O)[C@@]2(O)C(=O)C3=C(O)c4c(O)ccc(Cl)c4[C@](C)(O)C3CC12 (some centres not stated),x,-2.9%,x,x,-2.6%[3.08 µM],10µM*,
